PubChem BioAssay
The source made the active and inactive calls.

experiment: probe aXIP binding to arrayed compounds – biochemical, NeuroSMM set, 635/667 nm fluorescence, primary screen (AID 1119); details: small-molecule microarray, higher = more signal, called active from +8 up or from −8 down;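 also: probe is the protein aXip251-270 applied at 1 µg/mL to compound-printed slides; binding of probe to printed compounds measured as 667 nm fluorescence plus signal to noise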

| SMILES | composite Z-score |
| --- | --- |
| CN1CCC(CCCO)=CC1C1CC1 (stereo unspecified) | 3.24 (inactive) |
| NC(=O)NCC#Cc1ccc2c(c1)[C@]1(C(=O)N2)[C@H](C(=O)N2CCCCCCC2)[C@H]2C(=O)O[C@H](c3ccccc3)[C@H](c3ccccc3)N2[C@@H]1c1ccccc1OCCO | 4.79 (inactive) |
| C=CCC(OC(C)=O)[C@@H]1[C@@H](N(Cc2cc3ccccc3o2)C(=O)c2ccc(C)cc2)c2cc(OCCCO)ccc2N1C(=O)c1ccc2ccccc2n1 (stereo partly specified) | 0.0726 (inactive) |
| CO[C@H]1COC(=O)[C@H](C)COC(=O)[C@H](Cc2ccccc2)NC(=O)CC=C[C@H]1C | 0.72 (inactive) |
| C=CC[C@@]12N=C(c3ccc(OCCCO)cc3)O[C@@H]1c1ccccc1CN(Cc1ccccc1)C2=O | 0.999 (inactive) |
| CCCC[C@@H]1C[C@H]1[C@@H](NC(=O)c1cccs1)c1ccc(Cl)cc1 | 2.33 (inactive) |
| CO[C@H]1COC(=O)[C@H](CCSC)NC(=O)CC=C[C@@H](C)COC(=O)[C@@H](OCc2ccccc2)C=C[C@@H]1C | -0.273 (inactive) |
| O=C1c2ccccc2[C@@]2(Cc3ccccc3N(CC(F)(F)F)C2=O)[C@H](c2ccc(CO)cc2)N1C1CCCCC1 | -0.336 (inactive) |
| CC(C)(C)OC(=O)CC[C@@]1(C(=O)NCc2ccccc2)N=C(c2ccc(OCCCO)cc2)O[C@@H]1c1ccccc1 | -0.216 (inactive) |
| CC[C@H]1C2=C3C(CC[C@H]4C(OC)OC[C@](C)([C@@H]34)N(C(=O)OC(C)(C)C)C2)C(CO)C1CO (stereo partly specified) | 0.067 (inactive) |
| CO[C@]12C=C(Br)[C@@H](C[C@@H]1c1ccccc1)[C@@]1(CO1)C2=O | -0.0467 (inactive) |
| COCCOC(=O)N1C(=O)[C@@]2(c3cc(C#CC4=CCCCC4)ccc31)[C@H](C(=O)NC[C@H](O)c1ccccc1)[C@H]1C(=O)O[C@H](c3ccccc3)[C@H](c3ccccc3)N1[C@@H]2c1ccc(OCCO)cc1 | -0.0384 (inactive) |
| C=C(CCCC)/C(=C/C[C@@H](OC(=O)c1ccncc1)c1cccc(OCCO)c1)c1cc(C(=O)OC)ccc1OC | -0.259 (inactive) |
| COCCOC(=O)N1C(=O)[C@@]2(c3cc(C#CCC(C(=O)OC)C(=O)OC)ccc31)[C@H](C(=O)N1CCN(c3ncccn3)CC1)[C@H]1C(=O)O[C@H](c3ccccc3)[C@H](c3ccccc3)N1[C@@H]2c1ccc(O)cc1 | 0.394 (inactive) |
| Cc1ccc(N2C(=O)c3ccccc3[C@](C)(C(=O)O)[C@@H]2c2ccc(CO)cc2)nc1 | -0.313 (inactive) |
| CN(C)CCCC[C@@H]1NC(=O)[C@@H]2C[C@H](C(=O)NCCCCCNC(=O)CS)[C@H](c3ccc(O)cc3)N2C1=O | 0.0077 (inactive) |
| C=CCC(OC(C)=O)[C@@H]1[C@@H](N(Cc2ccc(-c3cccc(C(F)(F)F)c3)o2)C(=O)Cc2ccc(F)cc2)c2cc(OCCCO)ccc2N1C(=O)c1ccc(-c2ccccc2)cc1 (stereo partly specified) | -0.014 (inactive) |
| C=CC[C@]1(C(=O)NCC(O)CO)N=C(c2ccc(OCCCO)cc2)O[C@H]1c1ccccc1 (stereo partly specified) | 1.59 (inactive) |

| SMILES | composite Z-score |
| --- | --- |
| CCOC(=O)C1=CC[C@@H](c2ccccc2)N(S(=O)(=O)c2ccc(C)cc2)[C@H]1C | 0.102 (inactive) |
| O=C1O[C@H](c2ccccc2)[C@H](c2ccccc2)N2[C@H]1[C@@H](C(=O)NC[C@H](O)c1ccccc1)[C@]1(C(=O)Nc3ccc(C#CC4=CCCCC4)cc31)[C@H]2c1ccc(OCCO)cc1 | 0.318 (inactive) |
| COC(=O)Cn1c(C(=O)N2CCCC2)cc2c1C[C@H]1CN(C(=O)c3ccccc3)[C@@](Cc3ccc(OC)cc3)(C(=O)OC)[C@@H]21 | 1.09 (inactive) |
| COC(=O)C1=CC(c2ccc(CO)cc2)=CC(c2cccs2)N(Cc2cccc(OC(F)(F)F)c2)C=C1C(=O)OC (stereo unspecified) | 0.639 (inactive) |
| O=C/C=C/c1ccccc1Cl | -0.02 (inactive) |
| CCOC(=O)C[C@H]1[C@H](OC(=O)c2ccccc2-c2ccccc2)[C@@H](NC(=O)C2CCCCC2)c2cc(OCCCO)ccc2N1C(=O)c1ccccc1 | 0.909 (inactive) |
| CC1=C([C@H](O)CCc2ccccc2)[C@H](CO)[C@@H]2C(=O)N(Cc3ccccc3)C(=O)[C@@H]2C1 | 0.39 (inactive) |
| C#CCCCON=C1C[C@@H](O)[C@@H](O)[C@@H]2[C@@H]3C(=O)N(Cc4ccc5c(c4)OCO5)C(=O)[C@@H]3CC[C@H]12 | 0.756 (inactive) |
| CC(C)CNC(=O)[C@@]1(C)c2ccccc2C(=O)N(Cc2ccc(OC(F)(F)F)cc2)[C@H]1c1ccc(CO)cc1 | 0.416 (inactive) |
| CCCC=C(CCC)[C@@H](NC(=O)c1ccccc1)c1ccccc1 | 0.108 (inactive) |
| CO[C@H]1O[C@H](CO)[C@@H](OC(=O)Nc2ccccc2)[C@H](OC(=O)Nc2ccc3c(c2)OCO3)[C@@H]1OC(=O)Nc1ccc2c(c1)OCO2 | 0.741 (inactive) |
| O=C(NCC(F)(F)F)[C@@H]1c2ccccc2C(=O)N(Cc2ccccc2Cl)[C@H]1c1ccc(CO)cc1 | -0.152 (inactive) |
| CCN1C(C)=C(C(=O)OC)[C@@H](c2ccccc2)N2C(=O)[C@](O)(C(=O)OC)[C@@H](c3ccccc3)C(C(=O)c3ccccc3)=C12 | 0.111 (inactive) |
| CC(=O)NCCCC[C@@H]1NC(=O)[C@H]2C[C@@H](C(=O)NCCCCCCN(C)C)[C@@H](c3cccc(OCCO)c3)N2C1=O | 3.25 (inactive) |
| CCC(=O)[C@]12O[C@@]3([C@@H]4C(=O)OCC[C@@H]41)N(Cc1ccccc1)C(C)=C(C(=O)OC)[C@@H](c1ccccc1)N3C2=O | -0.428 (inactive) |
| CCCCCCc1nc(-c2cc(C)c(OC)c(C)c2)cc2c1[Si](C(C)C)(C(C)C)O[C@H]2c1ccccc1 | -0.315 (inactive) |
| O=C1C2C=CC(C(O)C(c3ccccc3)c3ccccc3)N(Nc3ccc([N+](=O)[O-])cc3)C2C(=O)N1c1ccccc1 (stereo unspecified) | -0.214 (inactive) |
| CC(=O)NCCCC[C@@H]1NC(=O)[C@@H]2C[C@H](C(=O)NCCCCCNC(=O)CS)[C@H](c3ccc(O)cc3)N2C1=O | 1.43 (inactive) |
